# Laboratory results published in PubChem BioAssay (NCATS).
# Values without a mark were called inactive. The call rests on the fitted dose curve; in most records, active means well fitted curve in the direction sought with a large enough effect; inconclusive means small, poorly fitted or top-dose-only effect, or effect the other way, or another doubt; inactive means no such curve, though single readings can be large or run the other way.
# Experiment: Inducers of the Endoplasmic Reticulum Stress Response (ERSR) in human glioma: Validation (AID 504836); further: 0% is about no effect
# Conditions: human glioma cells, ER stress response reporter; series mostly up to 38.3 µM; activation: at the top concentration
# From the text: Primary protein unfolding takes place for many diseases, including diabetes and hypoxia, , and triggers a reaction in the cells called ER stress response (ERSR). ). ERSR is designed as a repair mechanism, but ultimately leads to cell death via apoptosis if conditions triggering protein unfolding persist (1). The molecular clue to ERSR activation is the enhancement of the expression of key molecular chaperones, including the glucose regulated protein (GRP) 78. GRP78 is the main sensor for protein folding and the main actuator of the ERSR.
# In a collaboration between the Southern Research Institute and the NIH Chemical Genomics Center, a cell based screen was developed that reliably uses GRP78 as a sensor to identify small molecules as inducers of ERSR. In resting conditions, GRP78 binds proteins and acts as a natural repressor. Once unfolded proteins are present in the ER, GRP78 releases some of the repressors and binds to the unfolded proteins. The release of the repressors executes the ERSR program. Using a human glioma cell line in a miniaturized, luminescent format, a high-throughput screen was developed to identify actuators of the ERSR.
# (1) Soboloff, J. and S. A. Berger (2002). "Sustained ER Ca2+ depletion suppresses protein synthesis and induces activation-enhanced cell death in mast cells." J Biol Chem 277(16): 13812-20.
# NIH Chemical Genomics Center [NCGC]
# NIH Molecular Libraries Probe Centers Network [MLPCN]
# Assay Submitter (PI): Maurizio Grimaldi, Southern Research Institute
# Stable transfected human glioma cell line, U87-MG, are dispensed at density 1000 cells/well into Greiner white solid bottom 1536-well assay plates. Compounds are transferred via Kalypsys pin tool equipped with 1536-pin array (10nl slotted pins, V&P Scientific, San Diego, CA). The assay plates will be incubated for 16 hours and developed by adding appropriate quantities of the Promega Bright Glo reagent. The plates will be incubated at room temperature for 10 minutes prior to being transferred into a ViewLux high-throughput CCD imager (PerkinElmer), wherein end-point measurements of luminescence are acquired.
row,Compound,activation [%]
1,CC(C)C(=O)c1c(C(C)C)nn2ccccc12,-1.23
2,C[C@@H](O)[C@H]1C(=O)N2C(C(=O)O)=C(SCCN=CN)C[C@H]12,-1.86
3,CNC[C@H](O)c1cccc(O)c1,-2.53
4,CC(C)NNC(=O)c1ccncc1,-2.53
5,CC(NC(C)(C)C)C(=O)c1cccc(Cl)c1 (stereo not given),-0.814
6,COc1ccc(C2CNC(=O)C2)cc1OC1CCCC1 (stereo not given),-0.709
7,CCC1(C)CC(=O)NC1=O (stereo not given),-4.67
8,CC(=O)OC(C)C[N+](C)(C)C (stereo not given),-1.78
9,CCN(CC)C(=O)c1ccc(O)c(OC)c1,-3.7
10,CN(C)CCOC(=O)COc1ccc(Cl)cc1,0.5
11,COc1ccc2cc([C@H](C)C(=O)O)ccc2c1,-4.06
12,C[C@](N)(Cc1ccc(O)cc1)C(=O)O,0.788
13,Nc1ccn([C@@H]2O[C@H](CO)[C@@H](O)C2O)c(=O)n1 (stereo not given in full),-4.08
14,NCCc1ccc(O)cc1,-1.36
15,CCCCC/C=C\C/C=C\C/C=C\C/C=C\CCCC(=O)NCC(=O)O,-3.42
16,O=C(O)CCCCCCCC(=O)O,-4.23
17,CCN1CCC[C@H]1CNC(=O)c1c(O)c(Cl)cc(Cl)c1OC,-0.76
18,C[N+](C)(C)CCOC(N)=O,2.42
19,CCCNC(C)C(=O)Nc1ccccc1C (stereo not given),-2.81
20,CC(=O)OCC(=O)[C@@]1(O)CC[C@H]2[C@@H]3CCC4=CC(=O)CC[C@]4(C)[C@H]3C(=O)C[C@@]21C,1.53

row,Compound,activation [%]
1,NCCCCCC(=O)O,-1.03
2,Nc1cc(=O)[nH]c(N)n1,0.0828
3,CC(=O)OCC1=C(C(=O)O)N2C(=O)[C@@H](NC(=O)Cc3cccs3)[C@H]2SC1,2.12
4,NCCS(=O)(=O)O,-1.34
5,CC(N=C(NC#N)Nc1ccncc1)C(C)(C)C (stereo not given),-4.53
6,CC(C)(C)NCC(O)c1cc(O)cc(O)c1 (stereo not given),2.91
7,CC(=O)Oc1cc(C(C)C)c(OCCN(C)C)cc1C,-2.7
8,CNCCC=C1c2ccccc2CCc2ccccc21,-7.33
9,O=C(O)CN(CCN(CC(=O)O)CC(=O)O)CCN(CC(=O)O)CC(=O)O,-2.97
10,CC(C)C[C@H]1C(=O)N2CCC[C@H]2[C@]2(O)O[C@](NC(=O)[C@@H]3C=C4c5cccc6[nH]c(Br)c(c56)C[C@H]4N(C)C3)(C(C)C)C(=O)N12,2.76
11,CC(C)(Oc1ccc(C2CC2(Cl)Cl)cc1)C(=O)O (stereo not given),-0.971
12,CCCCCCCC/C=C\CCCCCCCC(=O)NCc1ccc(O)c(OC)c1,0.188
13,NC1CCN(c2cccc(Cl)n2)CC1,-2.43
14,NC(N)=NC(=O)Cc1c(Cl)cccc1Cl,-3.77
15,CCN1CCC[C@H]1CNC(=O)c1cc(S(N)(=O)=O)ccc1OC,-3.06
16,CNCC(O)c1ccc(O)c(O)c1 (stereo not given),-3.67
17,NC(=O)c1ncn([C@@H]2O[C@H](CO)[C@@H](O)[C@H]2O)c1O,-1.2
18,O=P1(N(CCCl)CCCl)NCCCO1 (stereo not given),-3.45
19,CC(CCc1ccc(O)cc1)NCCc1ccc(O)c(O)c1 (stereo not given),2.75
20,CCCCCN(C)CCC(O)(P(=O)(O)O)P(=O)(O)O,-4.53
